# Compounds without any hit were thinned out: in the full panel of roughly 83,000, 20% have a hit.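 For each line, cells grew in 96-well plates with the test compound present at a single concentration for 48 hours.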 Values without a mark were called inactive. Calls of active or inactive are those of the source. Rule for the calls: active = growth percent below 10; inactive = the rest.
# Legend:
# Assay in all cases: NCI-60 one-dose screen, 48 h (100 = growth as untreated, 0 = no growth, -100 = all killed)
# Conditions in all cases: 10 µM unless noted
# HCT-15 colon = test system: HCT-15 colon
# HT29 colon = test system: HT29 colon
# SNB-75 CNS = test system: SNB-75 CNS
# SNB-19 CNS = test system: SNB-19 CNS
# U251 CNS = test system: U251 CNS
# PC-3 prostate = test system: PC-3 prostate
# SK-MEL-5 melanoma = test system: SK-MEL-5 melanoma
# UACC-62 melanoma = test system: UACC-62 melanoma
# LOX IMVI melanoma = test system: LOX IMVI melanoma
# SK-MEL-28 melanoma = test system: SK-MEL-28 melanoma
SMILES,growth (HCT-15 colon),growth (HT29 colon),growth (SNB-75 CNS),growth (SNB-19 CNS),growth (U251 CNS),growth (PC-3 prostate),growth (SK-MEL-5 melanoma),growth (UACC-62 melanoma),growth (LOX IMVI melanoma),growth (SK-MEL-28 melanoma)
Cc1cc(N2CCCC2)nc(N(CCCNc2ccnc3cc(Cl)ccc23)Cc2ccccn2)n1,32.3%,11.2%,77.4%,65.9%,55.3%,52%,50.9%,79.8%,32.3%,69.8%
O=C(Nc1ccc(F)cc1F)c1cc(F)ccc1O,12.4%,93.4%,10.6%,10.7%,10.6%,13.5%,-59.1% (active),-0.318% (active),9.88% (active),21.9%
O=c1c2cc(F)ccc2sc2c(NCCN3CCOCC3)nc3ccccc3c12,20.8%,21.6%,59.5%,75.3%,52.4%,69%,95.1%,81.5%,20.6%,96.7%
COc1cc(/C=C/c2ccccc2)cc(OC)c1,91%,90.4%,93.1%,98.7%,84.1%,94.6%,96.5%,83.4%,84.8%,111%
O=C(Nc1ccc(Cl)cc1F)c1ccccc1O,42.7%,96.4%,36.4%,45.8%,34.6%,59.6%,-47.5% (active),9.27% (active),28.2%,29.9%
CC(C)c1cc(C(C)C)c(S(=O)(=O)Oc2ccc(NC(=O)c3ccc(Cl)cc3)cc2)c(C(C)C)c1,20.2%,46.6%,64.9%,17.6%,20.9%,14%,31.4%,9.11% (active),33.5%,56.8%
Cc1cc(Cl)ccc1NS(=O)(=O)c1ccc(-c2cnc(C3CC3)o2)cc1,14.1%,5.04% (active),-2.31% (active),22.8%,24.8%,26.6%,20.4%,26.7%,22.4%,49.1%
N#Cc1c(Nc2cccc(Cl)c2)sc(C(=O)c2cc3cc(Cl)ccc3o2)c1N,72.6%,80.5%,101%,97.5%,62.6%,62.8%,73.4%,78.6%,85.9%,94.3%
CC(=O)CC(c1ccccc1)c1c(C)[nH]c2ccccc12 (stereo not given),97.5%,103%,60.3%,93.2%,105%,87.9%,99.3%,86.7%,90.5%,102%
CCOC(=O)c1cn2ncnc(Oc3ccc(NC(=O)NCCN(CC)CC)c(Cl)c3)c2c1C,3.71% (active),5.37% (active),89.1%,83.2%,65.2%,66.1%,46.6%,-8.89% (active),-32.7% (active),-77.4% (active)
O=c1c2cc(F)ccc2sc2c(N3CCNCC3)nc3ccc(F)cc3c12,-66.4% (active),-41.2% (active),53.9%,57%,-56.2% (active),32%,81.5%,0.994% (active),-98.5% (active),27.9%
Cc1nc2cnc(N)c(C#Cc3cncc(C(=O)Nc4ccc(CN5CCN(C)CC5)c(C(F)(F)F)c4)c3)c2nc1C,2.84% (active),7.18% (active),-5.44% (active),48.2%,42.1%,29%,26.6%,-19.7% (active),-88.8% (active),-26.8% (active)
COc1ccc2c(c1OC)C(=O)O[C@H]2[C@H]1c2c(cc3c(c2OC)OCO3)CCN1C,95.6%,104%,88.5%,103%,97.2%,90.1%,96.2%,109%,90.2%,100%
COc1ccc2sc3c(NCCCNCCO)nc4ccccc4c3c(=O)c2c1,44%,-39.2% (active),65.9%,66.8%,32.2%,62.3%,81.4%,85%,-99.1% (active),70.6%
COc1nc2ccc(C)cc2cc1-c1nc2c(cnn2-c2ccccc2)c(=O)[nH]1,61.8%,48.3%,87.2%,84%,82.6%,65.9%,76.9%,60.2%,70.4%,81.9%
CC([C@H]1CCC2C3CCC4C[C@@H](NC=O)CC[C@]4(C)C3CC[C@@]21C)N(C)C (stereo not given in full),-59.7% (active),-49.4% (active),-1.26% (active),44.6%,4.82% (active),5.08% (active),-96.7% (active),-51.3% (active),-58.7% (active),-94.2% (active)
N#C/C(=C\c1ccc(F)cc1)n1nc2cccc(F)c2n1,30.6%,25.6%,0.195% (active),63.6%,28.1%,53.7%,73%,45.7%,20.6%,53.2%
CCC(C)(c1cc(C(C)(C)C)c(O)c(C(C)(C)C)c1)c1cc(C(C)(C)C)c(O)c(C(C)(C)C)c1,105%,96.3%,83.4%,104%,98.6%,101%,100%,91.8%,103%,106%
c1ccc2cc(C[n+]3ccn(CCCCCCCCCCCCn4cc[n+](Cc5ccc6ccccc6c5)c4)c3)ccc2c1,17.4%,-82.7% (active),-96.2% (active),-80.5% (active),-84.6% (active),-37.6% (active),-93.5% (active),-81.7% (active),-84.9% (active),-72.3% (active)
COc1cc2oc(-c3ccc(O)cc3)cc(=O)c2c(O)c1-c1c(OC)cc(O)c2c(=O)cc(-c3ccc(O)cc3)oc12,30.4%,12.1%,-2.61% (active),17.8%,19.2%,72.3%,-49.5% (active),-26.3% (active),18.2%,18.3%
COc1ccc(C2C(C#N)=C(N)Oc3c2sc2c(C)cccc32)cc1 (stereo not given),9.6% (active),6.72% (active),-4.52% (active),26.3%,25.4%,11.3%,29%,19.3%,17.2%,57.1%
CCOC(=O)Nc1ccc(C(=O)/C=C/c2ccccc2)cc1,85.7%,37.4%,116%,81.4%,73.6%,88.6%,92.2%,81.5%,70.5%,101%
CN(C)c1ccc(/C=N\Nc2cc(=O)[nH]c3ccc(Cl)cc23)cc1,99.3%,96%,78.4%,96.9%,99.8%,86.4%,98.3%,82.1%,99%,114%
COc1ccc2c(c1)nc(NNC(=O)c1cnccn1)c1cccn12,21.5%,27.2%,70.5%,31.3%,27.3%,39.4%,26.4%,11.5%,9.17% (active),25.1%
CNCCCNc1nc2ccccc2c2c(=O)c3cc(OC)ccc3sc12,57.5%,4.95% (active),72.6%,79.3%,48.3%,68.8%,91.6%,99.3%,-38.1% (active),103%
O=C(CCOCCNC(=O)COc1ccc2c(c1)OCC(c1ccc(F)cc1)C2=O)NCCCC(O)(P(=O)(O)O)P(=O)(O)O (stereo not given),98.9%,104%,89.6%,99.6%,107%,102%,101%,105%,97.8%,108%
CCCC1CCC(O)(C(C)(O)C(=O)NC2C(=O)N3NCCCC3C(=O)N(O)C(C)C(=O)N3NCCCC3C(=O)N3NCC(O)CC3C(=O)NC(C)C(=O)OC2C(C)C)OC1CC (stereo not given),-64.1% (active),-55.6% (active),-83% (active),-81.5% (active),-74.2% (active),-86% (active),-97.3% (active),-71.8% (active),-72.9% (active),-99.3% (active)

# Source: PubChem BioAssay (NCI)
